Results on 12 molecules are retold here after PubChem BioAssay (NCATS).

Values joined by “and” are separate entries in the source; they are usually repeats but may differ in a detail not shown here. Equal values may be shown once. Inconclusive results are not listed. A call without a number means that no potency is given here. Active and inactive are the calls of the source. Calls come from the whole dose curve; as a rule, active = well fitted curve in the direction sought with a large enough effect; inconclusive = small, poorly fitted or top-dose-only effect, or another doubt; inactive = no such curve, though single readings can be large; an effect the other way counts as inactive or inconclusive.
Potency is the fitted concentration of half-maximal effect.

Rap guanine nucleotide exchange factor 3 (Homo sapiens), sequence (O95398 whole entry, looked up): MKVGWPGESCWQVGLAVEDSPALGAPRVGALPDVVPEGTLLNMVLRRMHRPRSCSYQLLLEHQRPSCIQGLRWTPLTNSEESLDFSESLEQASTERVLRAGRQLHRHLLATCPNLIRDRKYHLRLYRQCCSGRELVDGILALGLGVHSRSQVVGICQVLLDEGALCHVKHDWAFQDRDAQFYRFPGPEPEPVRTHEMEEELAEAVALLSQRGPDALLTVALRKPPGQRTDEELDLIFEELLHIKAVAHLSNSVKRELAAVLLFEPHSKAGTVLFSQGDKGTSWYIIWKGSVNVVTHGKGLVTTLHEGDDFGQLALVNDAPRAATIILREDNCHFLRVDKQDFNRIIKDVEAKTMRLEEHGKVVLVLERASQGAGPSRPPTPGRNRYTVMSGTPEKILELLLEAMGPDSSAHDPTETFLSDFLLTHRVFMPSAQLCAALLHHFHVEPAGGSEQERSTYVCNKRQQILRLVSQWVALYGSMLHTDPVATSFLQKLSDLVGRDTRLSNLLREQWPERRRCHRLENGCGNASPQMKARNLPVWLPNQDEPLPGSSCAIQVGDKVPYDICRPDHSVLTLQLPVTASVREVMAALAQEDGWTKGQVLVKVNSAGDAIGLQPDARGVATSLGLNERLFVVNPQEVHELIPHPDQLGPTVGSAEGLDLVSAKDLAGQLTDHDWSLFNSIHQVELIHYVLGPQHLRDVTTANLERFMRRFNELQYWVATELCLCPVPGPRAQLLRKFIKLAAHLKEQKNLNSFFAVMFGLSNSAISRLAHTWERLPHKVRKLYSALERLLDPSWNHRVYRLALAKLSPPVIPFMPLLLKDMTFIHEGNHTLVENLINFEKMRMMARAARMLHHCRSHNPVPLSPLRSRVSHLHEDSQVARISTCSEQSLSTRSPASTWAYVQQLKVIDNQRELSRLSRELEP

One assay has as its target Rap guanine nucleotide exchange factor 3 (Homo sapiens) (UniProt O95398). Description: Confirmatory qHTS for antagonist of cAMP-regulated guanine nucleotide exchange factor 3 (EPAC1) (AID 1645880). Note: nearly all actives have a fitted effect of over 55% in size. Conditions: EPAC1 Rap1B-BODIPY-GDP exchange, fluorescence; series mostly up to 115 µM. Put shortly:
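Released BODIPY-GDP fluoresces less than Rap1-bound BODIPY-GDP; the signal is followed at 480/540 nm at 5-min intervals over 30 min, after 5 min at room temperature. Reactions contain 100 nM EPAC1, 250 nM RAP1B-BODIPY-GDP and 50 uM GDP; results are normalized to ATA and DMSO.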
In general terms: Quantitative high-throughput screening tests each substance at several concentrations.
With `Cc1cc(OCCCSc2nc(-c3ccc(C(C)(C)C)cc3)nc3cc(=O)[nH]n23)ccc1Cl`, the Potency is 67.5 µM (active).

Turning to `O=C(Nc1cccc(Cl)c1)c1c(NC(=O)C(F)(F)F)sc2c1CCCC2`, the Potency is 37.9 µM (active).

On to `COc1ccc(CCNC(=O)Cn2nc(C)c3c(C)n(-c4ccc(C)cc4)nc3c2=O)c(OC)c1`, for which the Potency is 67.5 µM (active).

Take `Cc1cc(Cl)ccc1NC(=O)Cn1nc(C)c2c(C)n(-c3ccccc3)nc2c1=O`: the Potency is 84.9 µM (active).

On to `Cc1ccc2c(c1)-c1c(c(C(=O)N3CCN(c4cc(C)ccc4C)CC3)nn1C)CS2`, for which the Potency result was “inactive”.

Turning to `Oc1c(C(c2ccccc2)N2CCN(c3cccc(Cl)c3)CC2)sc2nc(-c3ccco3)nn12` (stereo not drawn), the Potency was 47.8 µM (active).

In the case of `Oc1cccc(C(Nc2ccccn2)c2ccc3cccnc3c2O)c1Cl` (stereo not drawn), the Potency result is “inactive”.

For the molecule `CCOC(=O)c1c(NC(=O)c2ccc(S(=O)(=O)N(C)C3CCCCC3)cc2)sc2c1CCN(C(C)C)C2`, the Potency entry is “inactive”.

On to `O=C(CSc1nc(-c2ccc(F)cc2)nc2c1Cc1ccccc1O2)Nc1cccc(C(=O)O)c1`, for which the Potency was 6.01 µM (active) and 151 nM (active).

Turning to `Cc1cccc(OCCCSc2nc(-c3ccc(C(C)(C)C)cc3)nc3cc(=O)[nH]n23)c1C`, the Potency is 37.9 µM (active).

On to `Cc1ccc(Cn2c(Cc3ccccc3)nc3ccccc32)cc1`, for which the Potency result was “inactive”.

The next assay has the same target. In words: Confirmatory qHTS for agonist of cAMP-regulated guanine nucleotide exchange factor 3 (EPAC1) (AID 1645881). Note: nearly all actives have a fitted effect of over 75% in size. The following applies: EPAC1 Rap1B BODIPY-GDP exchange fluorescence; series mostly up to 154 µM.
On to `Cc1cc(OCCCSc2nc(-c3ccc(C(C)(C)C)cc3)nc3cc(=O)[nH]n23)ccc1Cl`, for which the Potency entry is “inactive”.

As to `O=C(Nc1cccc(Cl)c1)c1c(NC(=O)C(F)(F)F)sc2c1CCCC2`, the Potency result is “inactive”.

Take `COc1ccc(CCNC(=O)Cn2nc(C)c3c(C)n(-c4ccc(C)cc4)nc3c2=O)c(OC)c1`: the Potency result was “inactive”.

Turning to `Cc1cc(Cl)ccc1NC(=O)Cn1nc(C)c2c(C)n(-c3ccccc3)nc2c1=O`, the Potency entry was “inactive”.

As to `Cc1ccc2c(c1)-c1c(c(C(=O)N3CCN(c4cc(C)ccc4C)CC3)nn1C)CS2`, the Potency entry is “inactive”.

Turning to `Oc1c(C(c2ccccc2)N2CCN(c3cccc(Cl)c3)CC2)sc2nc(-c3ccco3)nn12` (stereo not drawn), the Potency result was “inactive”.

Turning to `Oc1cccc(C(Nc2ccccn2)c2ccc3cccnc3c2O)c1Cl` (stereo not drawn), the Potency result was “inactive”.

For `CC(C)(C)c1ccc(-c2nc(SCCCOc3ccccc3)n3[nH]c(=O)cc3n2)cc1`, the Potency result is “inactive”.

On to `CCOC(=O)c1c(NC(=O)c2ccc(S(=O)(=O)N(C)C3CCCCC3)cc2)sc2c1CCN(C(C)C)C2`, for which the Potency was 89.1 µM (active).

Turning to `O=C(CSc1nc(-c2ccc(F)cc2)nc2c1Cc1ccccc1O2)Nc1cccc(C(=O)O)c1`, the Potency result is “inactive”.

In the case of `Cc1cccc(OCCCSc2nc(-c3ccc(C(C)(C)C)cc3)nc3cc(=O)[nH]n23)c1C`, the Potency result is “inactive”.

As for `Cc1ccc(Cn2c(Cc3ccccc3)nc3ccccc32)cc1`, the Potency result was “inactive”.
